In test [1] the test system is Wnt5a (protein binding on small-molecule microarray). As to the kind of experiment: Wnt5a binders on small-molecule microarray, primary screen, biophysical, 635/667 nm fluorescence (AID 1142).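 Note: fluorescence read at 667 nm with signal to noise per printed feature.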 Conditions: 635 nm fluorescence, higher = more signal.
Test [2] can be described thus: cell viability in Huh7 cells, primary screen, cytotoxicity control for HCV replication inhibitor project, CellTiter-Glo luminescence, basal, 48 h (AID 1143).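 Note: Huh7 hepatoma cells carrying a hepatitis C replication reporter with no stimulus; test concentration not given here.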 Conditions: Huh7 HCV replicon, higher = more signal, called active from +8 up or from −8 down. (ATP-based viability assays read luminescence as a measure of living cells.)
Test [3] in a line: P. aeruginosa biofilm formation inhibitors, primary screen, PAO1 strain, BacTiter-Glo luminescence, LB-PBS (AID 1144). Conditions: 12 h, higher = more signal.
Test [4] in a line: CREB reporter modulators without forskolin, primary screen, cell-based, PC12, CRE-LacZ reporter, unstimulated (AID 1145). Conditions: no forskolin, luminescence, 4.5 h, higher = more signal, called active from +8 up or from −8 down.
The nature of test [5]: CREB reporter modulators under forskolin, primary screen, cell-based, PC12, CRE-LacZ reporter, forskolin-stimulated (AID 1146).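 Note: PC12 cells with 6xCRE LacZ reporter stimulated by forskolin 10 µM; beta-galactosidase reporter signal reflecting CREB driven transcription.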 Conditions: luminescence, 4.5 h, higher = more signal, called active from +8 up or from −8 down.
Test [6] concerns the target Streptavidin (Streptomyces avidinii) (UniProt P22629). Description: streptavidin binders on small-molecule microarray, primary screen, artefact control for SMM compound annotation, biophysical, 635/667 nm fluorescence (AID 1147).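 Note: signal reflects streptavidin binding to arrayed compounds as a control protein.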 Conditions: streptavidin binding, higher = more signal.
Test [7] in a line: small-molecule binders of probe aInhba, primary screen, biochemical, small-molecule microarray, 635/667 nm fluorescence (AID 1148).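 Note: score merges 667nm spot fluorescence with signal-to-noise for antibody binding to printed compounds.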 Conditions: higher = more signal.
Test [8] deals with Torsin-1A (Homo sapiens) (UniProt O14656). As to the kind of experiment: torsin A binders from cell lysate, primary screen, small-molecule microarray, wild-type, 635/667 nm (AID 1149). Particulars: COS7 hTOR1A-WT lysate, 635 nm fluorescence, higher = more signal.
Test [9] shares this target. Description: small-molecule binders of mutant TOR1A in lysate, primary screen, cell lysate, small-molecule microarray, COS7 lysate, 635/667 nm fluorescence (AID 1150).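 Note: score pools 667 nm emission and signal to noise measuring lysate protein binding.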 Conditions: COS7 hTOR1A mutant lysate, 635 nm fluorescence, higher = more signal.
In test [10] the test system is Sonic hedgehog protein (Shh). Description: small-molecule binders of Shh protein, primary screen, biochemical, small-molecule microarray, 635/667 nm fluorescence (AID 1151).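 Note: Shh protein binding to compounds spotted on small-molecule microarray slides; score combines spot fluorescence intensity with signal-to-noise across triplicate slides.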 Conditions: small-molecule microarray binding, 635 nm fluorescence; higher = more signal.
Test [11] in a line: E. coli DRC41 culture turbidity changes, primary screen, E. coli filamentation inducer project, strain DRC41, OD650, 48 h (AID 1152).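 Note: E. coli MC1000 strain DRC41 lacking acrAB efflux pump and sulA.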 Conditions: E. coli DRC41 (acrAB sulA), higher = more signal, called active from +8 up or from −8 down.
Test [12] can be described thus: small-molecule binders of probe aLefty1, primary screen, biochemical, small-molecule microarray, 635/667 nm fluorescence (AID 1153).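 Note: score merges spot fluorescence with signal-to-noise ratio from the scanned slide images.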 Particulars: higher = more signal.
Test [13] in a line: PSAC antagonists in infected red cells, primary screen, cell-based, P. falciparum Indochina, OD700, 1 h (AID 1154). Conditions: P. falciparum Indochina infected RBC osmotic lysis, higher = more signal, called active from +8 up or from −8 down.
The nature of test [14]: PSAC antagonists in infected red cells, primary screen, cell-based, P. falciparum Indochina, OD700, 2 h (AID 1155).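 Note: lysis reports solute entry through the parasite surface anion channel PSAC; channel blockers reduce lysis of infected cells.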 Conditions: P. falciparum Indochina infected erythrocytes, osmotic lysis OD700; higher = more signal, called active from +8 up or from −8 down.
The nature of test [15]: osmotic lysis modulators in infected erythrocytes, primary screen, PSAC antagonist project, cell-based, P. falciparum Indochina, OD700, 3 h (AID 1156). Particulars: higher = more signal, called active from +8 up or from −8 down.
Test [16] can be described thus: PSAC antagonists in infected red cells, primary screen, cell-based, P. falciparum Indochina, OD700, 18 h (AID 1157). Particulars: P. falciparum Indochina infected erythrocytes, osmotic lysis OD700, 18 h; higher = more signal, called active from +8 up or from −8 down.
Test [17] in a line: modulators of S6 phosphorylation in cells, primary screen, cell-based, A549, cytoblot, luminescence, serum-stimulated (AID 1158).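 Note: serum-stimulated A549 lung adenocarcinoma cells; signal is phosphorylated S6 detected by cytoblot immunostaining with HRP secondary.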 Particulars: A549 phospho-S6 cytoblot, 5 h, higher = more signal.
For test [18], the target named is NADPH oxidase 2 (Homo sapiens) (UniProt P04839). Description: NOX2-dependent H2O2 signal modulators, primary screen, NOX inhibitor project, cell-based, HEK293-NOX2, PMA-stimulated, Amplex Red fluorescence (AID 1159). Note: test concentration not given here. Particulars: 45 min, higher = more signal, called active from +8 up or from −8 down.
The target in test [19] is NADPH oxidase 4 (Homo sapiens) (UniProt Q9NPH5). As to the kind of experiment: NOX4-dependent H2O2 signal modulators, primary screen, NOX inhibitor project, cell-based, HEK293-NOX4, tetracycline-induced, Amplex Red fluorescence (AID 1160). Particulars: 45 min, higher = more signal, called active from +8 up or from −8 down.
The target in test [20] is NADPH oxidase 5 (Homo sapiens) (UniProt Q96PH1). Description: NOX5-dependent H2O2 signal modulators, primary screen, NOX inhibitor project, cell-based, HEK293-NOX5, Amplex Red fluorescence (AID 1161). Particulars: HEK293-NOX5, ionomycin, 45 min, higher = more signal.

Active and inactive are the calls of the source. Unless noted, the rule behind the calls is not given here.

Chain of NADPH oxidase 2 (Homo sapiens) (P04839 whole entry, looked up): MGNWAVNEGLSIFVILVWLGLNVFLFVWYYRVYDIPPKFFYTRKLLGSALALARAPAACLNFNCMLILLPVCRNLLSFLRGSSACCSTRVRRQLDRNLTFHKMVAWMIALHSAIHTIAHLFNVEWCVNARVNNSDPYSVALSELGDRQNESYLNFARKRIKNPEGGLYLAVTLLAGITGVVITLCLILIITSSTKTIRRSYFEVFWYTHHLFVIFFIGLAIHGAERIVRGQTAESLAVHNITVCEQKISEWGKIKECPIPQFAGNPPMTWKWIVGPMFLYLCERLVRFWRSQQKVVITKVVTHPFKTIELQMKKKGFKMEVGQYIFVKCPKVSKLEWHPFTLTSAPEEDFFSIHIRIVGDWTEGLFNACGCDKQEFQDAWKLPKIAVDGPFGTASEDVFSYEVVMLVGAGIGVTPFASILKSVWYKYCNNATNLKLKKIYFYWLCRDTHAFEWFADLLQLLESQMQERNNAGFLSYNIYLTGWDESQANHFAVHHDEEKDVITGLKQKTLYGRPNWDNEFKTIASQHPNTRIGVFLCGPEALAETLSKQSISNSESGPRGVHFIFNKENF
Chain of Streptavidin (Streptomyces avidinii) (P22629 whole entry, looked up): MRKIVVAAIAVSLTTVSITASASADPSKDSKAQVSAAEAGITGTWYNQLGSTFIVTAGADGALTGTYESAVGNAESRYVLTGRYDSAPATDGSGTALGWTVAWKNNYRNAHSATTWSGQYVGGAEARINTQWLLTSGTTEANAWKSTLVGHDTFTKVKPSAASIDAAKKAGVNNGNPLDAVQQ
Chain of Torsin-1A (Homo sapiens) (O14656 whole entry, looked up): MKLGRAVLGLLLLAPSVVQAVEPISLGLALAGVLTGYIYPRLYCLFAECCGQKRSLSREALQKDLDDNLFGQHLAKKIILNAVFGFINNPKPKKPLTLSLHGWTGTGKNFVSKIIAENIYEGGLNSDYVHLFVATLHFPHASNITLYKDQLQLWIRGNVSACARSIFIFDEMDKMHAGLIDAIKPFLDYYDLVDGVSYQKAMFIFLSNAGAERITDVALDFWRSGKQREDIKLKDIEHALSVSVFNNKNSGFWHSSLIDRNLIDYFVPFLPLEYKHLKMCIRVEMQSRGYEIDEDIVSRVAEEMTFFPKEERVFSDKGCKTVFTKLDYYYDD
Chain of NADPH oxidase 5 (Homo sapiens) (Q96PH1 whole entry, looked up): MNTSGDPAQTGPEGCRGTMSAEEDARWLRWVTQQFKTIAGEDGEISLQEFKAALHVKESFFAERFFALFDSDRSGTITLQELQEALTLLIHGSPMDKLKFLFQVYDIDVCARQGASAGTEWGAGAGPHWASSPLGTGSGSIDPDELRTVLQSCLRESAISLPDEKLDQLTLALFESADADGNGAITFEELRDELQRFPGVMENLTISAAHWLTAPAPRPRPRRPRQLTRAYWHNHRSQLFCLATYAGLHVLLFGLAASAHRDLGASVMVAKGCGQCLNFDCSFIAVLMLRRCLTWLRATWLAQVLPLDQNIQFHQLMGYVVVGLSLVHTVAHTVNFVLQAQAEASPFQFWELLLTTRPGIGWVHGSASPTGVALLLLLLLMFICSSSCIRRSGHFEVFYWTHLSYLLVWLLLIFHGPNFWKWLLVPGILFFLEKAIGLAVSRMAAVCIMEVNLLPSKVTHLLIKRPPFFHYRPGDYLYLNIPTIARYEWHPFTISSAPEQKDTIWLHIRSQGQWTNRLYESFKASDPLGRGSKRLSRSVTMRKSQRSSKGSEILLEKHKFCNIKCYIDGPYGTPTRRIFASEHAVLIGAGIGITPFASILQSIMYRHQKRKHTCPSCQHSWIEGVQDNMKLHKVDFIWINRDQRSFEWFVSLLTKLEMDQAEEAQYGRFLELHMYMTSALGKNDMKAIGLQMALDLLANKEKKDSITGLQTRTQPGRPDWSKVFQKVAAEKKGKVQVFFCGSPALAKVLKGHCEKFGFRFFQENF
Chain of NADPH oxidase 4 (Homo sapiens) (Q9NPH5 whole entry, looked up): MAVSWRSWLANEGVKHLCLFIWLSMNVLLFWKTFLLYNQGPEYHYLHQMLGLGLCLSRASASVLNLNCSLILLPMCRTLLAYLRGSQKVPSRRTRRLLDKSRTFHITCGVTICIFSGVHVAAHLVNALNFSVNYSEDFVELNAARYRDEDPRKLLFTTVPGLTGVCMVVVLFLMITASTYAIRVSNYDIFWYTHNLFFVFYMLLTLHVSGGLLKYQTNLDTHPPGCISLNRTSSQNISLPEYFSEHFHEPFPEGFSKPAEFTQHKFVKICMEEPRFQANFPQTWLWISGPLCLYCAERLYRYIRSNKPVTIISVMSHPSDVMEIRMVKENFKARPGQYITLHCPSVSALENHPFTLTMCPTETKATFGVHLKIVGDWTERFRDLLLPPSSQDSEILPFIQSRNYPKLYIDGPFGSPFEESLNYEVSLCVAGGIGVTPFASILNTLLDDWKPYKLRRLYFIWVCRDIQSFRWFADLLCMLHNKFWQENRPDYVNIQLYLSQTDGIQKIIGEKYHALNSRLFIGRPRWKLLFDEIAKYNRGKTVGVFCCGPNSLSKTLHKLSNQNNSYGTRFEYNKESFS

As to `[N-]=[N+]=Nc1ccccc1C[C@]1(C(=O)NCc2ccccc2)N=C(c2ccc(OCCCO)cc2)O[C@H]1c1ccccc1N=[N+]=[N-]`, the composite z-score was 0.933 in test [1]; 1.73 in [6]; -0.156 in [7]; 0.109 in test [8]; 0.286 in [9]; -0.4 in [10]. This molecule also displayed a composite z-score in [12] of -0.353. The z-score was -4.05 (inactive) in test [2]; 0.0249 (inactive) in test [3]; 1.77 (inactive) in [4]; -0.741 (inactive) in test [5]; -0.107 (inactive) in test [11]; 28.1 (active) in test [13]. The z-score in test [14] is 28.7 (active); in test [15] it was 2.76 (inactive); in test [16], 5.76 (inactive); in test [17], 0.096; in [18], -1.87 (inactive); in [19], 0.483 (inactive). In [20], this molecule registered a z-score of -0.32.
For the molecule `CC(=CC1CCCCC1)[C@@H](NC(=O)c1cccnc1)c1ccc(-c2ccccc2)cc1`, the composite z-score in test [1] is -0.444; in test [6] it was 0.0816; in test [7] it was -0.0986; in [8], -0.77; in [9], -0.278; in [10], -0.683. Moreover, in test [12], the composite z-score was 0.188. In addition, the z-score in test [2] is -2.65 (inactive); in test [3] it was 0.477 (inactive); in [4], 1.34 (inactive); in test [5], 1.24 (inactive); in test [11] it was -2.67 (inactive); in [13], 1.85 (inactive). In addition, the z-score in test [14] is 0.943 (inactive); in test [15], -0.0465 (inactive); in test [16], 0.348 (inactive); in [17], -0.849; in [18], -1.27 (inactive); in [19] it was -2.55 (inactive). Also, the z-score in [20] was -0.0302.
For `CCCCN1CC=CC23O[C@@H]4C=CCCOC(=O)C4[C@H]2C(=O)N(CCCCCO)[C@@H]3C1=O` (stereo not given in full), the composite z-score in test [1] is -0.276; in test [6], -0.525; in test [7], -0.233; in test [8], 0.226; in test [9] it was 0.735; in test [10] it was -0.198. In [12], the composite z-score is -0.363. Besides, the z-score in test [2] is 0.342 (inactive); in test [3] it was -0.0153 (inactive); in [4] it was 0.199 (inactive); in test [5] it was 0.794 (inactive); in test [11], 0.4 (inactive); in [13], 1.47 (inactive). The z-score in test [14] was 0.48 (inactive); in [15], 2.26 (inactive); in test [16], 0.331 (inactive); in test [17] it was -0.0028; in test [18], 1.28 (inactive); in test [19], 0.0393 (inactive). This molecule also displayed a z-score in [20] of 1.46.
For the molecule `CC#CC(=O)Oc1ccc(Br)cc1C=CC(=O)OCC`, the composite z-score in test [1] was -0.0465; in test [6] it was 0.119; in test [7], 0.248; in [8], -0.0177; in [9], -0.329; in [10] it was 0.247. The molecule also yielded a composite z-score in [12] of 0.0386. Also, the z-score in test [2] was -2.98 (inactive); in test [3] it was 0.0278 (inactive); in test [4], 1.81 (inactive); in test [5] it was 32.2 (active); in test [11], -1.17 (inactive); in test [13], 25.5 (active). Also, the z-score in test [14] is 7.06 (inactive); in test [15], -0.189 (inactive); in test [16], 1.37 (inactive); in test [17] it was -0.27; in test [18], -1.86 (inactive); in test [19], -2.68 (inactive). In addition, the z-score in [20] worked out at 0.227.
As for `CC=CC(O)C1C=CC2C(=O)N(C)C(=O)C2N1N(c1ccccc1)c1ccccc1` (stereo not given), the composite z-score worked out at 0.16 in [1]; 0.29 in test [6]; 0.0536 in test [7]; 2.7 in test [8]; 1.3 in [9]; 0.306 in test [10]. The molecule further yielded a composite z-score in [12] of -0.101. Moreover, the z-score is 0.695 (inactive) in test [2]; 0.305 (inactive) in test [3]; -0.326 (inactive) in [4]; 0.493 (inactive) in test [5]; -1.3 (inactive) in test [11]; -0.553 (inactive) in [13]. The z-score in test [14] is 0.603 (inactive); in [15], -0.461 (inactive); in [16], 1.12 (inactive); in test [17] it was -0.674; in [18], -0.633 (inactive); in test [19] it was -0.176 (inactive). In test [20], this molecule had a z-score of -0.111.
Consider `C=CCOC(=O)[C@H]1[C@@H]2C(=O)O[C@@H](c3ccccc3)[C@@H](c3ccccc3)N2[C@@H](c2ccc(OCCOC(=O)[C@@H]3C[C@@H]4C(=O)N5CCC[C@H]5C(=O)N4[C@@H]3c3cccc(OCCO)c3)cc2)[C@]12C(=O)Nc1ccc(I)cc12`, for which the composite z-score came to 0.535 in test [1]; 0.763 in test [6]; 0.944 in test [7]; 0.821 in [8]; 0.573 in test [9]; 2.18 in test [10]. In [12], this molecule yielded a composite z-score of 1.53. Moreover, the z-score in test [2] was -0.402 (inactive); in test [3] it was -0.615 (inactive); in test [4], 0.423 (inactive); in [5], -0.633 (inactive); in test [11], -0.811 (inactive); in [13], 4.52 (inactive). Further, the z-score in [14] was 2.5 (inactive); in test [15] it was 1.25 (inactive); in test [16], 1.5 (inactive); in test [17], -0.679; in test [18], 1.86 (inactive); in [19], 0.833 (inactive). Besides, the z-score in test [20] was 1.49.
As for `O=C(CS)NCCCCCNC(=O)[C@H]1C[C@H]2C(=O)NCC(=O)N2[C@H]1c1cccc(OCCO)c1`, the composite z-score is -0.341 in [1]; -1.05 in test [6]; -0.217 in test [7]; -0.181 in test [8]; -0.0418 in [9]; 0.27 in [10]. In addition, the composite z-score in test [12] was -0.142. The z-score in [2] is -0.466 (inactive); in test [3], -0.218 (inactive); in test [4] it was -1.48 (inactive); in test [5] it was 0.0277 (inactive); in test [11], 1.43 (inactive); in test [13], 0.0198 (inactive). The z-score in test [14] is -0.851 (inactive); in [15], -4 (inactive); in test [16], -2.1 (inactive); in test [17], -0.61; in test [18], 0.448 (inactive); in test [19], 1.08 (inactive). In addition, the z-score in [20] amounted to 0.664.
For the molecule `NCCCCCNC(=O)[C@H]1C[C@H]2C(=O)N[C@@H](Cc3ccccc3)C(=O)N2[C@H]1c1cccc(OCCO)c1`, the composite z-score is -0.0768 in test [1]; 0.951 in [6]; 0.205 in [7]; 0.5 in test [8]; 0.71 in [9]; 0.102 in [10]. Further, the composite z-score in test [12] came to 1.17. For the same molecule, the z-score is -0.535 (inactive) in [2]; -0.2 (inactive) in test [3]; 1.49 (inactive) in test [4]; -0.389 (inactive) in [5]; 0.545 (inactive) in test [11]; 3.99 (inactive) in [13]. In addition, the z-score in test [14] was 0.812 (inactive); in test [15], -0.685 (inactive); in [16] it was 0.325 (inactive); in test [17], -0.136; in test [18] it was 1.38 (inactive); in [19], 0.875 (inactive). Besides, in [20], the z-score was determined as 0.434.

Source of the values: PubChem BioAssay.
